Screening data (PubChem)
L3MBTL1 block – inhibitors of human L3MBTL1 | Q9Y468 | AlphaScreen L3MBTL1–H3K9me1 peptide binding | Potency, µM (series often up to 57.1 µM), for the others: top-dose activity, negative = inhibition, actives largely listed as inhibitors | 0.66% of 230,000 active | AID 485360; note: % is set by controls: 0 for no effect and ±100 for the full control effect; nearly all actives have a fitted effect of over 60% in size
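L3MBTL1 50 nM + b-AHA-H3(1-15)K9me1 75 nM, 30 min RT; compound added, 30 min RT; streptavidin donor/Ni-chelate acceptor beads 10 ug/mL each final, 30 min RT dark; AlphaScreen read.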
G9a inh – inhibitors of human histone lysine methyltransferase G9a. Q96KQ7. G9a H3K9 monomethylation, AlphaScreen, 2 h. Potency, µM (doses to about 102 µM), without a hit: at the top dose activity, negative = inhibition, usual class: inhibitors. AID 504332. 8.8% of 350,000 active; note: % is set by controls: 0 for no effect and ±100 for the full control effect; nearly all actives have a fitted effect of over 75% in size
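Compounds were preincubated with 20 nM G9a for 15 min, after which biotinylated H3K9 peptide (500 nM) and SAM (20 uM) started a 2 h room-temperature reaction. Monomethylated product was quantified by antibody-based AlphaScreen chemiluminescence.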
JMJD2A Tudor – inhibitors of human JMJD2A Tudor domain | O75164 | AlphaScreen JMJD2A-Tudor / H3K4me3 peptide binding | Potency, µM (series often up to 114 µM), without a hit: top-dose activity change, negative = inhibition, most hits filed as inhibitors | 4.4% of 390,000 active | AID 504339; note: % is set by controls: 0 for no effect and ±100 for the full control effect; nearly all actives have a fitted effect of over 50% in size
HP1b chromo inh – inhibitors of HP1-beta chromodomain binding to methylated histone tails; 0.56% of 390,000 active; Potency, µM (doses to about 114 µM), inactives show at the top dose activity change, negative = inhibition, most hits filed as inhibitors; AlphaScreen HP1-beta / biotin-H3K9me3 peptide binding; AID 540317; P83916; note: nearly all actives have a fitted effect of over 70% in size
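Compound inhibition of the preformed complex between 50 nM HP1-beta and 50 nM biotinylated H3K9me3 peptide was read by AlphaScreen. Buffer was PBS pH 7.4 with 0.01% Tween-20. Incubations ran 30 min at room temperature, with 10 ug/mL donor/acceptor beads.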
BAZ2B inh – blocks human BAZ2B. AID 504333. Potency, µM (series often up to 114 µM), inactives show top-dose activity change, negative = inhibition, most hits filed as inhibitors. AlphaScreen BAZ2B-H3K14Ac peptide displacement. Q9UIF8. 4.4% of 360,000 active; note: % is set by controls: 0 for no effect and ±100 for the full control effect; nearly all actives have a fitted effect of over 60% in size
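Complex of BAZ2B and biotin-H3K14Ac (50 nM apiece) forms over 30 min at RT, then faces library compounds up to 110 uM for another 30 min; AlphaScreen beads added, 20 min dark incubation, luminescence read.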
* marks the source's active call; other numbers are inactive results; ? = inconclusive; nt = no result shown; ! = a repeat was not active; [ ] = dose if it differs, or a comment. The list is not random: actives were taken first. Their share in the collection is about 11%. Calls come from the whole dose curve; as a rule, active = well fitted inhibition curve with a large enough effect; inconclusive = small, poorly fitted or top-dose-only effect; inactive = no such curve, though single readings can be large or run the other way. Potency is the fitted concentration of half-maximal effect.

SMILES	L3MBTL1 block	G9a inh	JMJD2A Tudor	HP1b chromo inh	BAZ2B inh
COc1ccc(OC)c(C(O)c2coc3ccc(O)c(CN(C)C)c23)c1 (centres undefined)	nt	?	-20%	22%	-20%
CC(=O)O/C(=C\c1cn(C(C)=O)c2ccccc12)C(=O)O	nt	35µM*	-1%	31%	?
COc1nccnc1NS(=O)(=O)c1ccc(N=Cc2c(C)[nH]n(-c3ccc(C)c(C)c3)c2=O)cc1	-11%	45µM*	?	-13%	?
COc1ccccc1CNCCCCCCNCCCCCCCCNCCCCCCNCc1ccccc1OC	nt	10µM*!	nt	nt	nt
CC[N+]1(CC(O)COC2CC(C)CC(C)(C)C2)CCOCC1 (centres undefined)	nt	-41%[12.7 µM]	20µM*	31%	-17%
Cc1cccc(NC(=O)CN2CCN(C(=O)c3cnn(Cc4ccccc4)c3)CC2)c1C	1%	1%[2.33 µM]	-11%	13%	13%
O=C(O)c1ccn(Cn2cnc3ccccc32)n1	6%	?	22µM*	4%	?
COc1ccc(-c2nc3cnc(N4CCN(C)CC4)nc3n(C)c2=O)cc1	nt	-8%[0.501 µM]	nt	nt	nt
O=C(Nc1nnc(C(F)(F)F)s1)c1ccc(Br)s1	5%	50µM*	-36%	7%	-13%
O=C(Nc1cccc(C(F)(F)F)c1)c1scc2c1OCCO2	22%	1%	50µM*	3%	1%
Cc1ccc(N2CC(NC(=O)CCc3ccccc3)CC2=O)cc1C (centres undefined)	nt	3%[59 µM]	2%	26%	3%
CCN1CC2=C(OC(N)=C(C#N)C2c2cccs2)/C(=C/c2cccs2)C1 (centres undefined)	-17%	?	?	-22%	32µM*
CC(C)(C)c1ccc(C(=O)N2CCNCC2)cc1	nt	8%[12.7 µM]	5%	19%	2%
COC(=O)C1CCN(S(=O)(=O)CCNC(=O)c2cccc(OC)c2)CC1	-9%	35µM*	-2%	18%	9%
O=C(/C=C/c1cccs1)N1CCCCC1	-13%	23%	-6%	14%	-18%
Cc1ccc(O)c(NC(=O)c2ccco2)c1	-7%	12%[59 µM]	-12%	23%	11%
CCN(CC)CCn1c(NCc2cccc(OC)c2)nc2ccccc21	nt	50µM*	-24%	16%	-22%
COc1ccc(CCNC(=O)Nc2cccs2)c(OC)c1	nt	20%[0.501 µM]	-36%	13%	?
COc1ccc(N2CCN(C(CNC(=O)C3CCCCC3)c3ccco3)CC2)cc1 (centres undefined)	-16%	45µM*	-32%	?	-7%
O=C(Nc1ccc(N2CCOCC2)cc1)c1cccc(-n2cnnc2)c1	nt	45µM*	-15%	-11%	-22%
COc1cc(C)c(CNc2cc(C)cc(C)c2)cc1C	nt	?	89µM*	-16%	?
CCOc1ccc(/C(O)=C2\C(=O)C(=O)N(c3cc(C)on3)C2c2ccccc2OC)cc1 (centres undefined)	23%	?	-25%	6%	-36%
Cc1ccc2c(CC(=O)N(Cc3ccc(Cl)cc3)Cc3ccco3)coc2c1	nt	-16%[59 µM]	11%	47%	-5%
CCOC(=O)N1CCN(C(=O)CCCn2c(=S)[nH]c3ccccc3c2=O)CC1	nt	?	?	39%	?
COc1ccc(S(=O)(=O)N2CC(=O)Nc3ccccc32)cc1C	nt	25%	-14%	30%	-4%
SMILES	L3MBTL1 block	G9a inh	JMJD2A Tudor	HP1b chromo inh	BAZ2B inh
CN(C)c1ccc(-c2cc(N(C)Cc3ccco3)ncn2)cc1	nt	-48%[0.501 µM]	nt	nt	nt
CC(=O)Nc1ccc(C=NNc2ccc([N+](=O)[O-])cc2S(=O)(=O)Nc2ccccc2C(=O)O)cc1	0%	nt	?	12%	nt
COC(=O)C1=C(O)/C(=C\c2cc(C)n(-c3ccc(F)cc3)c2C)N=C1C	nt	35µM*	40µM*	-2%	nt
CC(C)=C1C(=O)NN(c2ccc(C)c(Cl)c2)C1=O	-20%	8.9µM*	-28%	-6%	?
Cc1ccc(-c2nnn(CC(=O)N(Cc3ccccc3)C(C(=O)NC3CCCC3)c3ccncc3)n2)o1 (centres undefined)	-3%	22µM*	-7%	48%	-3%
CNC(=O)c1ccc(S(=O)(=O)c2ccc(Cl)cc2)c(NC(C)=O)c1	nt	-3%	-1%	30%	-6%
Cc1ccc(C)c(-n2c3nc(=O)[nH]c(=O)c-3cc3cc([N+](=O)[O-])ccc32)c1	?	10µM*	?	-20%	-28%
COc1ccc(S(=O)(=O)N2CCCN(CC(=O)Nc3ccc(OC)c(Cl)c3)CC2)cc1	-14%	45µM*	-20%	44%	-9%
CC(c1ccccc1)n1c(-c2ccccc2F)n[nH]c1=S (centres undefined)	-3%	nt	22µM*	20%	-2%
O=C(O)c1ccc(-n2cccc2/C=N\NC(=O)c2cc3cc(Br)ccc3o2)cc1	nt	14µM*	22µM*	45µM*	7.9µM*
COc1cccc(/C=N/NC(=O)C(=O)NCc2ccco2)c1O	?	2%	?	27%	3%
S=c1[nH]cc(-c2ccccc2)[nH]1	nt	-130%[59 µM]	25µM*	0%	-8%
O=C1c2ccccc2C(Nc2ccc3c(c2)OCO3)N1Cc1ccc2c(c1)OCO2 (centres undefined)	?	40µM*	45µM*	?	20µM*
COc1ccccc1Nc1nc(-c2c(C)[nH]c3ccccc23)cs1	-8%	14µM*	50µM*	?	40µM*
O=C(Nc1ncn[nH]1)c1cccc(F)c1	-3%	23%[2.33 µM]	?	nt	50µM*
CCN1CCN(C2=C(NS(=O)(=O)c3ccc(NC(C)=O)cc3)C(=O)c3ccccc3C2=O)CC1	nt	?	7%	30%	?
O=C(Nc1ccc(-n2cnnn2)cc1)c1cn2ccccc2n1	-1%	-20%	-8%	31%	-7%
Nc1ccccc1OC1=NS(=O)(=O)c2ccccc21	nt	nt	-10%	nt	nt
Cc1ccc(C)c(OCCC(=O)NNC(=O)c2cc(C)oc2C)c1	-2%	26%[59 µM]	-23%	17%	5%
O=c1[nH]c(CN2CCN(c3ccc(O)cc3)CC2)nc2scc(-c3ccc(Cl)cc3)c12	?	3.2µM*	45µM*	?	?
CCOc1cc(/C=C(\C#N)C(=O)Nc2cccc(C(=O)O)c2)ccc1OCc1ccc(Br)cc1	nt	45µM*	?	?	56µM*
O=c1[nH]c(=S)[nH]c2c1C(c1ccc(Br)cc1)c1c([nH]c(=S)[nH]c1=O)O2	nt	1.6µM*	?	32µM*	22µM*
